The list is not random: actives were taken first. Their share in the collection is about 7.3%.
FLuc modulator: qHTS profiling assay for firefly luciferase inhibitor/activator using purifed enzyme and Km concentrations of substrates (counterscreen for miR-21 project); purified FLuc, Km substrates, luminescence inhibition; Potency, µM (series often up to 57.5 µM), for the others: at the top dose activity change, negative = inhibition, hits mostly inhibitors; 360,000 tested, 6.9% active; Luciferin 4-monooxygenase (Photinus pyralis), P08659;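 further: plate controls were vehicle for no effect and reference inhibitor for full effect; nearly all actives have a fitted effect of over 55% in size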
Target sequence (P08659 whole entry, looked up): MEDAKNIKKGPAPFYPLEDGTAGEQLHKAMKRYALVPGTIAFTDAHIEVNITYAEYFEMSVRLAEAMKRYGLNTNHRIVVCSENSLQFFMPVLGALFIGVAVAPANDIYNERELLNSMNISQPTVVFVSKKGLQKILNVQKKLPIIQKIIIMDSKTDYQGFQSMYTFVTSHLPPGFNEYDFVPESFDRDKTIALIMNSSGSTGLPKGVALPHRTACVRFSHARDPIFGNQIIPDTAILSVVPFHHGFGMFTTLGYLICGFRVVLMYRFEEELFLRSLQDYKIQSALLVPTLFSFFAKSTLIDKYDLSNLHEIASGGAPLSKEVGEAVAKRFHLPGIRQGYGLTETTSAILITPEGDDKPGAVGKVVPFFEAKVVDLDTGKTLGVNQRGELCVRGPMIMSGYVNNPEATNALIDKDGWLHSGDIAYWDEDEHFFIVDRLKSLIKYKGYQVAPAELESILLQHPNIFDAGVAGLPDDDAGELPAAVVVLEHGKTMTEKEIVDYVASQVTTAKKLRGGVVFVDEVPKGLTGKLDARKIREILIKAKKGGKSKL
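Biochemical qHTS of compounds, final roughly 60 µM downward over six points, against 10 nM purified firefly luciferase using Km concentrations of substrates (10 uM D-luciferin, 10 uM ATP) in Tris acetate pH 7.5 buffer; luminescence output.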
NPC1 promoter act: qHTS Assay for NPC1 Promoter Activators. Huh7 NPC1 promoter luciferase reporter, 24 h. 320,000 tested, 2.4% active. AID 485313, 2010. Potency, µM (series often up to 9.22 µM), without a hit: at the highest dose activation, usual class: activators; further: % of control where 0% means no effect; nearly all actives have a fitted effect of over 60% in size
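Luminescence from an NPC1 promoter-driven luciferase reporter in stably transfected Huh7 cells was measured after 24 h compound treatment at 37 °C, followed by 10 min ambient incubation with luciferase detection reagent.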
ELG1 genotoxic: qHTS screen for small molecules that induce genotoxicity in human embryonic kidney (HEK293T) cells expressing luciferase-tagged ELG1; HEK293T ELG1-luciferase reporter, luminescence, 16 h; Potency, µM (doses to about 46 µM), for inactives: at the highest dose activity change, positive = activation, most hits filed as activators; 330,000 tested, 1.3% active; AID 504466, 2011; further: % of control where 0% means no effect; nearly all actives have a fitted effect of over 60% in size
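After overnight (16 hr) compound treatment at 37 °C, ELG1-luciferase HEK293T cells were lysed with ONE-Glo; luminescence quantified 30 min later at room temperature.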
SMN2 splice enh: qHTS Assay for Enhancers of SMN2 Splice Variant Expression; Potency, µM (doses to about 46.1 µM), inactives show at the top dose activity change, positive = activation, most hits filed as activators; 210,000 tested, 2.8% active; HEK293 SMN2-luciferase splicing reporter, luminescence, 30-36 h; AID 1458, 2008; further: % of control where 0% means no effect; nearly all actives have a fitted effect of over 55% in size
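HEK293 cells carry an SMN2 […]–luciferase reporter in which exon 7 inclusion puts luciferase in frame. Cells were plated 10-12 h before compound addition, then incubated 30-36 h at 37C. ONE-Glo luminescence was read; sodium butyrate at 4.5 mM final served as control.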
Rab9 prom act: qHTS Assay for Rab9 Promoter Activators; Huh7 Rab9 promoter-luciferase reporter, luminescence, 24 h; Potency, µM (titrated, usually from 9.22 µM), for inactives: at the highest dose activation, negative = inhibition, actives largely listed as activators; 320,000 tested, 2.8% active; AID 485297, 2010; further: % of control where 0% means no effect; nearly all actives have a fitted effect of over 60% in size
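Using Huh7 cells stably transfected with Rab9 promoter–luciferase, compounds were incubated 24 h at 37 °C, 5% CO2; luciferase luminescence was read 10 min after reagent addition.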
Luc counter: Counterscreen for Luciferase (Kinase-Glo TM) Inhibition. 200,000 tested, 0.28% active. Kinase-Glo luciferase, ATP luminescence, 8 min. AID 1379, 2008. Potency, µM (highest dose often 38.3 µM), inactives show top-dose activity change, negative = inhibition, actives largely listed as inhibitors; further: on the % scale 0 is the no-effect control and ±100 the full control effect; nearly all actives have a fitted effect of over 60% in size
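Kinase-Glo luciferase light output from ATP and luciferin was measured with 10 uM ATP, within the enzyme's linear range. Buffer: 50 mM imidazole pH 7.2, 50 mM KCl, 7 mM MgCl2, 0.01% Tween 20, 0.05% BSA; luminescence read after 8 min at ambient temperature.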
Active calls of the source: *; [ ] = another dose, or the depositor's remark. The call rests on the fitted dose curve; in most records, active means well fitted curve in the direction sought with a large enough effect; inconclusive means small, poorly fitted or top-dose-only effect, or another doubt; inactive means no such curve, though single readings can be large; an effect the other way counts as inactive or inconclusive. Potency means the concentration at half of the fitted maximal effect.

What do the screens show for `Cc1cc(O)c(C(C)C)cc1Cl`?
Luc counter: 4%[39.9 µM]

What do the screens show for `COc1cccc(NC(=O)NCCC2=CCCCC2)c1`?
FLuc modulator: 15µM*; NPC1 promoter act: 3.5µM*; ELG1 genotoxic: inconclusive; SMN2 splice enh: 14µM*; Rab9 prom act: 4.5µM*; Luc counter: 0%

How did Cc1ccc(NC(=O)CSCn2nnc3c(=O)[nH]c(Cc4ccc(F)cc4)nc32)c(C)c1 do in these assays?
FLuc modulator: -14%; SMN2 splice enh: -2%

What do the screens show for `CCCOc1cccc(C(=O)NCCNC(=O)c2ccccn2)c1`?
FLuc modulator: 0%; NPC1 promoter act: -3%; ELG1 genotoxic: 2%; Rab9 prom act: 3%

How did Cc1ccc(NC(=O)c2ccc(N3C(=O)C4CC=C(Cl)CC4C3=O)cc2)cc1 (configuration not stated) do in these assays?
FLuc modulator: -16%; NPC1 promoter act: -1%; ELG1 genotoxic: 4%; SMN2 splice enh: 7%; Rab9 prom act: -1%; Luc counter: -4%

What do the screens show for `Clc1ccc(N=C2SCC3CCCCN23)cc1` (configuration not stated)?
FLuc modulator: 9.5µM*; NPC1 promoter act: 4µM*; ELG1 genotoxic: 26%; Rab9 prom act: 2.5µM*

What do the screens show for `O=C(NNC(=O)c1ccccc1Cl)c1csc(N2CCOCC2)n1`?
FLuc modulator: inconclusive; NPC1 promoter act: 0%; ELG1 genotoxic: 0%; Rab9 prom act: -2%

Results for COC(=O)CSc1nc2cc(C)ccc2cc1C#N ?
FLuc modulator: 13µM*; NPC1 promoter act: 1.6µM*; ELG1 genotoxic: inconclusive; SMN2 splice enh: 18µM*; Rab9 prom act: 1.4µM*; Luc counter: 1%

How did COc1ccc(NC(=O)O/N=C/c2ccccc2Cl)cc1 do in these assays?
FLuc modulator: 30µM*; NPC1 promoter act: 4%; ELG1 genotoxic: 16%; Rab9 prom act: -2%

Results for Cc1ccc2cc(NC(=O)c3ccc(C(C)(C)C)cc3)ccc2n1 ?
FLuc modulator: 9.5µM*; NPC1 promoter act: -2%; ELG1 genotoxic: -15%; Rab9 prom act: 2%

Results for N/C(=N\OC(=O)c1ccccc1Cl)c1ccncc1 ?
FLuc modulator: inconclusive; NPC1 promoter act: 26%; ELG1 genotoxic: -15%; Rab9 prom act: 4%; Luc counter: -7%

Results for CCc1ccccc1NC(=O)/C(C#N)=C/c1ccc(Sc2ccccc2)o1 ?
FLuc modulator: inconclusive; NPC1 promoter act: 0%; ELG1 genotoxic: -4%; SMN2 splice enh: -26%; Rab9 prom act: -4%; Luc counter: 1%

Results for CCN(CC)c1ccc(-c2nn3c(-c4cccnc4)nnc3s2)cc1 ?
FLuc modulator: 21µM*; NPC1 promoter act: -23%; ELG1 genotoxic: -7%; SMN2 splice enh: 2%; Rab9 prom act: -20%; Luc counter: -1%

How did c1ccc2sc(SCSc3nc4ccccc4s3)nc2c1 do in these assays?
FLuc modulator: inconclusive; NPC1 promoter act: 12%; ELG1 genotoxic: 9%; SMN2 splice enh: -1%[9.22 µM]; Rab9 prom act: 6%; Luc counter: -8%[7.66 µM]

How did CC(C)(C)OC(=O)N1CCC(c2c(C(=O)NCCN3CCC(Cc4ccccc4)CC3)cnn2-c2cccc(Cl)c2)CC1 do in these assays?
FLuc modulator: -3%

Results for CCOc1cc(/C=N/Nc2nc3ccccc3[nH]2)cc(Br)c1OCC(=O)N(C)C ?
FLuc modulator: 24µM*; NPC1 promoter act: 0%; ELG1 genotoxic: -15%; SMN2 splice enh: -82%; Rab9 prom act: 0%; Luc counter: -1%

How did CCOC(=O)c1csc(NC(=O)c2cc(=O)c3ccccc3o2)n1 do in these assays?
FLuc modulator: 15µM*; NPC1 promoter act: 16%; ELG1 genotoxic: 10%; SMN2 splice enh: 23%; Rab9 prom act: inconclusive; Luc counter: 1%

What do the screens show for `O=C(Cn1cc(S(=O)(=O)Cc2cccc(Cl)c2)c2ccccc21)Nc1ccccc1C(F)(F)F`?
FLuc modulator: 1%

How did CCOC(=O)CC(=O)CSc1ncnc2c1nnn2-c1ccc(F)cc1 do in these assays?
FLuc modulator: inconclusive; NPC1 promoter act: -1%; ELG1 genotoxic: 0%; SMN2 splice enh: -8%; Rab9 prom act: 5%; Luc counter: 1%

How did Cc1ccccc1/C(N)=N/OC(=O)c1ccc(F)cc1 do in these assays?
FLuc modulator: 1.3µM*; NPC1 promoter act: inconclusive; ELG1 genotoxic: inconclusive; SMN2 splice enh: -3%; Rab9 prom act: inconclusive; Luc counter: inconclusive

Results for Cc1ccc(SCC(=O)c2ccc[nH]2)cc1 ?
FLuc modulator: 24µM*; NPC1 promoter act: inconclusive; ELG1 genotoxic: inconclusive; SMN2 splice enh: inconclusive; Rab9 prom act: inconclusive; Luc counter: -2%

How did COc1ccc(-c2nnc(SCC(=O)Nc3cccc(C(F)(F)F)c3)nc2-c2ccc(OC)cc2)cc1 do in these assays?
FLuc modulator: -8%

What do the screens show for `C(=C\c1ccc2ccccc2n1)/c1ccccc1`?
FLuc modulator: 0.076µM*; NPC1 promoter act: 2.8µM*; ELG1 genotoxic: inconclusive; Rab9 prom act: 0.5µM*

What do the screens show for `COc1ccc(-c2nnc(SCC(=O)Nc3ccc(C)c(C)c3)s2)cc1`?
FLuc modulator: -12%

What do the screens show for `COc1cc(/C=C(\C#N)c2nc3ccccc3[nH]2)cc(Br)c1OCc1ccccc1`?
FLuc modulator: -9%; NPC1 promoter act: -2%; ELG1 genotoxic: 7%; SMN2 splice enh: -42%; Rab9 prom act: -8%; Luc counter: 0%

How did COc1ccc(OC)c(NC(=O)C2=C(C)C(=O)OC23CCCCCC3)c1 do in these assays?
FLuc modulator: 0%

Results for CCOc1ccc(OCc2cccc(C(=O)N3CCCCCC3)c2)cc1 ?
FLuc modulator: 0.54µM*; NPC1 promoter act: 0.32µM*; ELG1 genotoxic: inconclusive; SMN2 splice enh: 1.8µM*; Rab9 prom act: 0.28µM*; Luc counter: -2%

How did COc1ccc(CNC(=O)Cn2ncn3cccc3c2=O)cc1 do in these assays?
FLuc modulator: 21µM*; NPC1 promoter act: inconclusive; ELG1 genotoxic: inconclusive; SMN2 splice enh: 11µM*; Rab9 prom act: 1.6µM*; Luc counter: -11%

Results for O=C(Nc1ccccc1F)c1nc(SCc2ccccc2F)ncc1Cl ?
FLuc modulator: 4%; SMN2 splice enh: 2%

How did O=C(CN1CCCC1)N/N=C/c1ccc(-c2cccc(Cl)c2)o1 do in these assays?
FLuc modulator: 12µM*; NPC1 promoter act: 1%; ELG1 genotoxic: -2%; SMN2 splice enh: -4%; Rab9 prom act: -2%; Luc counter: -2%

Assay outcomes (PubChem BioAssay)
